This is an account of results in PubChem BioAssay (NCI).

Some test systems named below: NCI-H23 lung; NCI-H226 lung; NCI-H322M lung; HOP-62 NSCLC; NCI-H460 lung; HOP-92 NSCLC; NCI-H522 lung; A549/ATCC NSCLC; 786-0 renal; COLO 205 colon.
Common to all, as to experiment: NCI-60 one-dose screen, 48 h (100 = growth as untreated, 0 = no growth, -100 = all killed)
Holding throughout (settings): 10 µM unless noted

About 83,000 compounds went through this panel and 20% of them were active in at least one assay; those are over-represented in the sample as a whole.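 A percent growth of 40 corresponds to 60% growth inhibition; 0 means no net growth; -100 means all cells died. Active threshold: below 10.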 A number with no mark means an inactive call. Active and inactive are the calls of the source.

`COc1cc(N2C(=O)c3nccnc3C2=O)cc(OC)c1OC`: the growth in the experiment on NCI-H23 lung is 99.6%; in the experiment with NCI-H226 lung it was 114%; with NCI-H322M lung, 99.7%; in the experiment on HOP-62 NSCLC, 95.9%; in the experiment with NCI-H460 lung, 111%; in the experiment with HOP-92 NSCLC, 89.9%. For the same compound, the growth was 95.2% in the experiment with NCI-H522 lung, 105% with A549/ATCC NSCLC, 97.1% in the experiment on 786-0 renal and 111% in the experiment on COLO 205 colon.

`N#CC1=C(/N=C/c2ccccc2)Oc2c(ccc3ccccc23)C1c1ccccc1` (stereo not given): the growth in the experiment on NCI-H23 lung was 28.6%; in the experiment with NCI-H226 lung it was 52.9%; in the experiment with NCI-H322M lung it was 45.6%; in the experiment with HOP-62 NSCLC, 21.1%; in the experiment with NCI-H460 lung, 11.6%; in the experiment on HOP-92 NSCLC, 50.4%. The growth in the experiment on NCI-H522 lung is -4.7% (active); with A549/ATCC NSCLC, 21%; with 786-0 renal it was 23.2%; with COLO 205 colon it was -23.2% (active).

For `COC1=C(OC)C(=O)C(OC)=C(OC)C1=O`, the growth with NCI-H23 lung was 98.6%; with NCI-H226 lung, 93.6%; in the experiment on NCI-H322M lung, 95.7%; in the experiment with HOP-62 NSCLC, 112%; in the experiment with NCI-H460 lung, 108%; in the experiment with HOP-92 NSCLC, 103%. The growth with NCI-H522 lung is 108%; in the experiment on A549/ATCC NSCLC, 90%; in the experiment on 786-0 renal, 99.3%; with COLO 205 colon, 113%.

`CCCCC1CCCCN1C(=O)OCC` (stereo not given): the growth with NCI-H23 lung is 102%; in the experiment on NCI-H226 lung, 121%; in the experiment with NCI-H322M lung, 101%; in the experiment with HOP-62 NSCLC, 103%; in the experiment on NCI-H460 lung, 107%; in the experiment on HOP-92 NSCLC, 88.5%. Besides, the growth in the experiment with NCI-H522 lung was 94.1%; with A549/ATCC NSCLC it was 95.1%; with 786-0 renal, 93%; in the experiment on COLO 205 colon, 102%.

Take `COc1ccc(-c2nc(SCCC(C)C)nc(N/N=C\c3cccc([N+](=O)[O-])c3)c2C#N)cc1`: the growth in the experiment on NCI-H23 lung was 28.7%; with NCI-H226 lung, 44.5%; in the experiment with NCI-H322M lung, 45.6%; in the experiment on HOP-62 NSCLC, 17.7%; with NCI-H460 lung it was 13.3%; in the experiment on HOP-92 NSCLC, 50.9%. Further, the growth in the experiment with NCI-H522 lung is 29.8%; in the experiment on A549/ATCC NSCLC, 11.7%; in the experiment on 786-0 renal, 15.3%; with COLO 205 colon, 42%.

Consider `Cc1cc(N2CCCC2)nc(NCc2cc(Nc3ccnc4cc(Cl)ccc34)ccc2F)n1`, for which the growth in the experiment with NCI-H23 lung is -27.8% (active); in the experiment with NCI-H226 lung, 24.8%; in the experiment on NCI-H322M lung it was -27.6% (active); with HOP-62 NSCLC, -69.2% (active); in the experiment on NCI-H460 lung it was -71.5% (active); with HOP-92 NSCLC, -14% (active). The growth is -50.3% (active) in the experiment with NCI-H522 lung, -13.1% (active) in the experiment with A549/ATCC NSCLC, -92.7% (active) in the experiment with 786-0 renal and -82.2% (active) in the experiment with COLO 205 colon.

Turning to `Cc1ccc(S(=O)(=O)N/N=C\c2cc(Cl)ccc2O)cc1`, the growth is 96.8% with NCI-H23 lung; 96.4% with NCI-H226 lung; 114% with NCI-H322M lung; 105% in the experiment with HOP-62 NSCLC; 93.7% in the experiment with NCI-H460 lung; 72.9% with HOP-92 NSCLC. Also, the growth was 80.3% in the experiment with NCI-H522 lung, 82% in the experiment with A549/ATCC NSCLC, 74.5% in the experiment with 786-0 renal and 96.9% with COLO 205 colon.

Turning to `O=C1Nc2ccccc2/C1=C/c1cn(C(=O)c2c(Cl)cccc2Cl)c2ccccc12`, the growth is 56.9% with NCI-H23 lung; 48.2% in the experiment with NCI-H226 lung; 90.4% with NCI-H322M lung; 88.8% with HOP-62 NSCLC; 71.2% in the experiment on NCI-H460 lung; 49.1% with HOP-92 NSCLC. Moreover, the growth with NCI-H522 lung is 55.3%; with A549/ATCC NSCLC, 36.7%; with 786-0 renal, 57.1%; in the experiment with COLO 205 colon, 41.7%.

`O=c1oc2ccccc2c(Cl)c1Cl`: the growth in the experiment on NCI-H23 lung was 60.6%; in the experiment on NCI-H226 lung, 70.8%; in the experiment on NCI-H322M lung, 91.5%; with HOP-62 NSCLC it was 83.3%; with NCI-H460 lung it was 103%; in the experiment with HOP-92 NSCLC it was 97.4%. Moreover, the growth with NCI-H522 lung is 22.9%; in the experiment on A549/ATCC NSCLC, 89.6%; in the experiment on 786-0 renal it was 47.3%; in the experiment on COLO 205 colon it was 11.8%.

With `CCN(CC)CCCNc1ccc(Nc2ccc(OC)cc2)cc1`, the growth in the experiment with NCI-H23 lung was 92.3%; in the experiment on NCI-H226 lung, 110%; with NCI-H322M lung, 83.3%; in the experiment with HOP-62 NSCLC it was 98.1%; in the experiment on NCI-H460 lung, 64.2%; in the experiment with HOP-92 NSCLC, 83.6%. Also, the growth in the experiment on NCI-H522 lung was 64%; in the experiment with A549/ATCC NSCLC, 92.1%; with 786-0 renal it was 94.2%; in the experiment with COLO 205 colon, 85.7%.

Take `Cc1ccc(S(=O)(=O)n2cc(CNc3ccc(N4CCOCC4=O)cc3)c3ccccc32)cc1`: the growth in the experiment with NCI-H23 lung was 87.8%; in the experiment with NCI-H226 lung, 92.4%; in the experiment with NCI-H322M lung it was 100%; in the experiment with HOP-62 NSCLC, 84.6%; with NCI-H460 lung it was 99.8%; in the experiment with HOP-92 NSCLC, 38.6%. The growth in the experiment with NCI-H522 lung was -10.5% (active); with A549/ATCC NSCLC it was 103%; with 786-0 renal, 92.3%; in the experiment on COLO 205 colon, 85.1%.

For `CC1SC(c2ccc(OCc3ccccc3)cc2)N(NC(=O)C(O)(c2ccccc2)c2ccccc2)C1=O` (stereo not given), the growth with NCI-H23 lung was 61%; in the experiment with NCI-H226 lung, 84.5%; in the experiment with NCI-H322M lung it was 49.1%; with HOP-62 NSCLC it was 79%; in the experiment with NCI-H460 lung it was 38.5%; in the experiment on HOP-92 NSCLC, 50.7%. In addition, the growth in the experiment with NCI-H522 lung is 24.4%; in the experiment on A549/ATCC NSCLC, 49.3%; with 786-0 renal it was 59.6%; with COLO 205 colon, 30.8%.

Take `NC(N)=Nc1nc2ccccc2n2c1nc1ccccc12`: the growth with NCI-H23 lung is 36.3%; with NCI-H226 lung, 56.7%; in the experiment on NCI-H322M lung it was 43.7%; in the experiment on HOP-62 NSCLC, 40.4%; in the experiment with NCI-H460 lung, 8.12% (active); in the experiment with HOP-92 NSCLC, 56.6%. Also, the growth in the experiment with NCI-H522 lung is 16.1%; with A549/ATCC NSCLC, 17.7%; with 786-0 renal, 33.5%; with COLO 205 colon, 30.3%.
